Reference: the supplement of paper PMC6555819

Assays:
Test in all cases: PBM binding z-score (relative to random genomic background probes); higher = stronger binding; sequences stand for … in GC…GCGATTGACAGCGTAGAATGAAGG
[1] = test system: PPARg:RXRa DBDmut IVT, anti-RXR (DBD mutation: RXRa K156A/R161A, NR concentration 270 nM, RXRa partner concentration 90 nM)
Procedure, shortened: (§1)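 On custom Agilent 4×180K arrays, double-stranded probes with 34-nt variable regions carried direct-repeat seeds, single-nucleotide variants, half-site ablations or random human genomic background. Ligand-free nuclear receptor dimers were applied for 1 h, and binding was read with antibodies against each partner (one per run). Binding z-scores come from regression-normalized fluorescence, with the random background probes as reference.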

[2] = test system: PPARg:RXRa IVT, anti-PPARg (NR concentration 270 nM, RXRa partner concentration 90 nM)
Procedure, shortened: as §1

[3] = test system: PPARg DBDmut:RXRa IVT, anti-PPARg (DBD mutation: PPARg1 K132A/R137A, NR concentration 270 nM, RXRa partner concentration 90 nM)
Procedure, shortened: as §1

[4] = test system: PPARg DBDmut IVT, anti-PPARg (DBD mutation: PPARg1 K132A/R137A, NR concentration 270 nM)
Procedure, shortened: as §1

[5] = test system: PPARg homodimer (NR concentration 180 nM)
Procedure, shortened: as §1

[6] = test system: PXR:RXRa (NR concentration 270 nM, RXRa partner concentration 90 nM)
Procedure, shortened: as §1

[7] = test system: PXR homodimer (NR concentration 270 nM)
Procedure, shortened: as §1

[8] = test system: RARa:RXR (NR concentration 270 nM, RXRa partner concentration 90 nM)
Procedure, shortened: as §1

[9] = test system: RARa homodimer (NR concentration 270 nM)
Procedure, shortened: as §1

[10] = test system: RARb:RXRa (NR concentration 270 nM, RXRa partner concentration 90 nM)
Procedure, shortened: as §1

Sequence	PBM binding z-score [1]	PBM binding z-score [2]	PBM binding z-score [3]	PBM binding z-score [4]	PBM binding z-score [5]	PBM binding z-score [6]	PBM binding z-score [7]	PBM binding z-score [8]	PBM binding z-score [9]	PBM binding z-score [10]
AAAGACAGGTGATGAAGGTAACTCAGGCTATCAT	0.0134	0.744	0.665	-0.142	0.408	0.0948	0.956	0.223	1	0.438
TCTACAGGGTCAAAGGCCAGAGTACGAATGTCGA	2.69	4.11	0.545	0.757	1.6	4.1	0.202	5.76	0.385	4.29
CCTACTGGGCCAAGGGTCATTGATTCCAATGCTC	3.29	5.63	0.63	-0.667	1.67	3.15	-0.275	3.87	0.1	3.06
AATTCAGGGTCATCGTAGGCCAGAGTACGCACAG	3.42	4.57	2.45	3.09	2.85	5.49	1.43	5.54	1.45	4.45
TCTTGTATATCAAGCAGGTTAAGAAAGCCTGAGT	1.41	0.503	0.561	1.48	0.514	0.624	0.331	0.805	0.189	0.615
CGAACTAGGTCAGAACAGGACAGTGAAGGATGAT	7.21	6.92	1.26	0.744	0.92	0.787	-0.0517	0.927	0.693	2.77
TCTTGTTGGTCACGGAGGTCACACACGACGGGTA	2.92	4.57	2.15	2.59	4.65	5	2.43	5.34	3.1	4.17
CGAACGAGGGCATGAGTTGAAAGCAAATGCCGAT	2.92	2.09	-0.35	-0.394	0.0525	0.538	-0.57	0.846	-0.757	1.96
CCTTACGGGTCACGAGGTTATAGCACGACGAGCG	3.98	5.69	1.85	0.701	2.37	4.46	0.418	5.47	0.688	4.62
CCTAGCAGGCCAATCTGGGACACTCAAGGCTTGA	3.13	2.73	-0.765	-0.94	-0.694	-0.828	-0.916	-0.753	-0.862	0.0896
TAGCCTAAGTCATTCAGGGGCCAGTATAGAAAGC	-0.155	-0.0585	0.0399	0.2	0.00647	0.14	-0.297	0.276	-0.483	0.478
ACAGCCAGGTGATGAAGGTAACTCAGGCTATCAT	0.0691	0.392	-0.315	-0.803	-0.425	-0.407	-0.502	0.0022	-0.504	-0.00483
TCTGCTAGGTCACTTGGTCAGCTAACGAGCTGCC	4.06	4.55	2.55	1.22	0.811	0.889	-0.812	1.93	-0.792	3.81
AATGCAGGGTCATCGTAGGCCAGAGTACGCACAG	2.83	4.24	1.78	1.66	2.03	4.81	0.279	4.75	0.252	4.37
TCGAGTAGGTTAGGGGCATTCCGAATGGCGTCGA	2.28	1.28	-1.42	-0.881	0.639	0.385	-0.429	0.334	-0.756	1.06
CCGACTGGGGCACAAGGTTACCATAAGCCAGCCC	3.82	4.45	-0.334	-0.282	1.62	0.226	-0.93	0.828	-0.242	1.46
CCTACCAGGCCAATCTGGGTCACTCAAGGCTTGA	3.85	5.15	-0.114	-1.08	1.37	1.39	0.0886	1.66	0.203	1.71
AGTCAAAGTTCACTTGGTAACGTAAGATTCAGCT	0.263	2.42	1.28	0.299	1.76	4.17	2.53	2.62	0.876	4.58
CCTAGCAGGCGAATCTGGGTCACTCAAGGCTTGA	4.47	5.39	-1.46	-1.28	0.225	0.221	-0.605	1.13	-0.282	0.812
ACAGACAGGGGATGAAGGTAACTCAGGCTATCAT	-0.0159	0.23	0.918	0.962	0.411	0.126	0.556	-0.0712	0.0686	0.299
GATACAGGGTCACCTAGAGGCCAGAGTATGGAAA	2.73	4.97	2.46	1.14	3.21	4.54	0.0767	6.04	0.306	4.56
AGAATGACGTTACCAAAGATCAGGGAAACGCTTG	-0.672	-0.0252	0.249	0.258	0.216	-0.527	-0.0125	-0.159	0.157	-0.301
TCTAATAGTTGAAGGGCAACCGACGAGTCCGTTT	2.21	0.129	1.32	0.0205	0.705	0.839	0.503	0.712	-0.387	1.53
CGAACTAGGTCAAGGGCAGTGAATCTCCGCACGC	7.67	8.29	1.07	0.971	1.46	1.14	-0.131	1.86	-0.096	4.13
GCGACTGGTGCAAAGCAGGTTACCATAAGGTTGG	-0.384	0.329	-0.718	-1.22	-0.73	-0.0682	-0.682	0.163	-1.27	-0.0547
